The campaign covered roughly 360,000 compounds. About 16,000 (4.4%) were called active. Not shown: some 9% with an inconclusive outcome. Calls follow the shape of the dose curve; as a rule, active = well fitted inhibition curve with a large enough effect; inconclusive = small, poorly fitted or top-dose-only effect; inactive = no such curve, though single readings can be large or run the other way. The list comes from a sample in which actives are over-represented; it also holds similar structures and randomly drawn compounds.
Molecular target: Bromodomain adjacent to zinc finger domain protein 2B (Homo sapiens) (UniProt Q9UIF8)
Sequence (Q9UIF8 whole entry, looked up, the tested form may be a part): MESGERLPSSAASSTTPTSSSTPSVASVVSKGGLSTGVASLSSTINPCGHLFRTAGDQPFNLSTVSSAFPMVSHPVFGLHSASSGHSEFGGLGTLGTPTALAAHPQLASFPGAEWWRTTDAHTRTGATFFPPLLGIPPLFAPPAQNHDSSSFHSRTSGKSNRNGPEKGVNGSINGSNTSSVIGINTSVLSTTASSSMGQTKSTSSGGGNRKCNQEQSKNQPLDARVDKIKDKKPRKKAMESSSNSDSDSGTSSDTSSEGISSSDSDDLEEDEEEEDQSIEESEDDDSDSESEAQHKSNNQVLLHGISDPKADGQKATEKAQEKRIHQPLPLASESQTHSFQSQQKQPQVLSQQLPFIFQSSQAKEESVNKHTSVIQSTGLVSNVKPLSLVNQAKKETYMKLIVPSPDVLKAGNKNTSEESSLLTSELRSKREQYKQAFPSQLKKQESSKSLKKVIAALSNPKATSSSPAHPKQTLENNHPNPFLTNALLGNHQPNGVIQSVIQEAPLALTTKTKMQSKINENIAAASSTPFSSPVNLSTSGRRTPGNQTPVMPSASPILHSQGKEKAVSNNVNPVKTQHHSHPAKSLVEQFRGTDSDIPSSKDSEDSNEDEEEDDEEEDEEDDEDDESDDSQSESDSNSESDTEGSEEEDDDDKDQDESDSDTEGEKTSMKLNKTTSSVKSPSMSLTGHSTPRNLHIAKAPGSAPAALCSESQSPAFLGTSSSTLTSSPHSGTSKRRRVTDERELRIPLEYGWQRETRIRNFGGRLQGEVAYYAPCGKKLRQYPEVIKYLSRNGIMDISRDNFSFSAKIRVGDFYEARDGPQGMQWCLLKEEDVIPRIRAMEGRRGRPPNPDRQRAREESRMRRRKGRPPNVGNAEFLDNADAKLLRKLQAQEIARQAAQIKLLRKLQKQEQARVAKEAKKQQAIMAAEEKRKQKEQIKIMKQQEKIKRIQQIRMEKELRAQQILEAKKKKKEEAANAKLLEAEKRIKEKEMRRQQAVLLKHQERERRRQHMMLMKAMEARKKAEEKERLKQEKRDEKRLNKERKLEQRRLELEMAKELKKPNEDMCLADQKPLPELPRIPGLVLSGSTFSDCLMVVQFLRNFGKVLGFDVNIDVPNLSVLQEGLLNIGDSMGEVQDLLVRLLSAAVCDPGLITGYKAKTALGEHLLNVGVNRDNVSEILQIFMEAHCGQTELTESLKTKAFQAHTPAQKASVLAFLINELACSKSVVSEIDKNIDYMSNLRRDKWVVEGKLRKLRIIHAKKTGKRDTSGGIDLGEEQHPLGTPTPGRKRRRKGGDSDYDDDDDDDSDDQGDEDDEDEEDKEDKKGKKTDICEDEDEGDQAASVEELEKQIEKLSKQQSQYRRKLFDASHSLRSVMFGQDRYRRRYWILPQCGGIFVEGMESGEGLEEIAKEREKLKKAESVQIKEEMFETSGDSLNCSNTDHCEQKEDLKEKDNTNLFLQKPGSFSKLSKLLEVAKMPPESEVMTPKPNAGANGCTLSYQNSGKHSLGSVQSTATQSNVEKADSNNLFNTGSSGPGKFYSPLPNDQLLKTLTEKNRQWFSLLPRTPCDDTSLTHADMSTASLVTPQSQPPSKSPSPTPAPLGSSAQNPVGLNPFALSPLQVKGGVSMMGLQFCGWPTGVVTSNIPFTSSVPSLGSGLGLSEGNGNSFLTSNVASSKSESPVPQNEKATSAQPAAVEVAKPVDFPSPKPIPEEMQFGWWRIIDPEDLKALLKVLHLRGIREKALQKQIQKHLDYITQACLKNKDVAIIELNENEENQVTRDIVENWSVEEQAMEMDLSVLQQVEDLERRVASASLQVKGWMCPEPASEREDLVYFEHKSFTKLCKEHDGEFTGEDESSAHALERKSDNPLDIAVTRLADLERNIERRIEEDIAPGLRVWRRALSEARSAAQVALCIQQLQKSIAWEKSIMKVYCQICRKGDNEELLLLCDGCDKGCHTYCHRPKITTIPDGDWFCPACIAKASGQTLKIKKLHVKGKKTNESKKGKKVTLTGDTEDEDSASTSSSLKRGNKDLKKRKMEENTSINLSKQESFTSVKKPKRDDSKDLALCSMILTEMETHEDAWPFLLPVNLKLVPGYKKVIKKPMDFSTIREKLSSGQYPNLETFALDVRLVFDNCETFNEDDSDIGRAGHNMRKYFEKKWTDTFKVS
Assay: qHTS Assay for Inhibitors of BAZ2B; also: nearly all actives have a fitted effect of over 60% in size
Conditions: AlphaScreen BAZ2B-H3K14Ac peptide displacement; series mostly up to 114 µM; activity change, negative = inhibition: at the top concentration
Procedure, shortened: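 Protein-peptide AlphaScreen: BAZ2B 50 nM, b-H3K14Ac 50 nM, 1x PBS pH 7.4 + 0.01% Tween-20. Preincubation 30 min RT; cpd 30 min RT (top 110 uM); beads 20 min RT, light-protected.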
% is scaled to controls: 0 for no effect and ±100 for the full control effect; potency is read from the fitted curve at half-maximal effect.

Potency, active:
COc1ccc2ccccc2c1CNCc1ccccn1 79.4 µM, Cc1nn(-c2ccc([N+](=O)[O-])cc2)c(N)c1-c1ccccc1 70.8 µM, CCCCN=C1C([N+](=O)[O-])=CC=C2C1=NC1(CCCCC1)N2O 2.24 µM, Cc1cccc(N2CCN(c3ccc(C(=O)O)cc3NC(=O)c3ccccc3F)CC2C)c1 (centres undefined) 56.2 µM, COc1cccc(C(=O)Nc2ccc(N3CCCC3)cc2)c1 31.6 µM, Nc1ccc(N=Nc2ccccc2Cl)c(N)n1 25.1 µM, CCCOc1ccccc1C1CC(=O)Nc2cc3c(cc21)OCO3 (centres undefined) 28.2 µM, O=C(CN1CCN(S(=O)(=O)c2cc(Cl)ccc2Cl)CC1)c1ccc(O)c(O)c1 44.7 µM, CCCN(CCC)c1ccc(C(O)c2nnc(-c3ccccc3)o2)cc1 (centres undefined) 31.6 µM, CC(O)CN(Cc1ccc(Cl)cc1)CC(C)O (centres undefined) 56.2 µM, CCCCN(C)CCNC(=O)CSCc1ccc(C)cc1 50.1 µM, Cc1nc2c(c(=O)n1Cc1ccco1)c1nc3ccccc3nc1n2Cc1ccccc1 56.2 µM, C(=N\Nc1ccc2ccccc2n1)/c1ccc2c(c1)OCO2 50.1 µM, Cc1n[nH]c(=O)nc1N/N=C/c1cccs1 17.8 µM, Cc1cnc(NC(=O)c2ccccn2)s1 35.5 µM, COc1cc2c3c(c1)/C(=C1/SC(=S)NC1=O)C(=O)N3C(C)(C)C=C2C 44.7 µM, Clc1ccc(CSc2nncn3c2cc2occc23)cc1 44.7 µM, Cc1cc(Cl)ccc1OCC(=O)N(Cc1ccc(N(C)C)cc1)C1CCS(=O)(=O)C1 (centres undefined) 35.5 µM, CCc1ccc(NC(=O)c2sc3nc4c(cc3c2N)CN(CC)CC4)cc1 35.5 µM

Activity change, negative = inhibition, inactive:
COCCNC(=S)N1CCC(NC(=O)C23CC4CC(CC(C4)C2)C3)CC1 -8.68%, Cc1c(C)n(Cc2ccc(Cl)cc2)c2ccc(C(=O)N3CCN(c4ccccc4F)CC3)cc12 -36.9%, CCOc1ccc(NC(=O)c2cc3c(=O)n(Cc4cccs4)ccc3nc2C)cc1 -15.9%, Cc1cccc(N2CCN(C(=O)c3ccccc3NC(=O)C3CCCCC3C(=O)O)CC2)c1 (centres undefined) -2.25%, CCOC(=O)C(Cc1ccc(N)cc1)N1C(=O)c2ccccc2C1=O (centres undefined) -37.5%, COc1ccc(NC(=O)Cn2c(=O)cc(C)c3c(C)nn(-c4cccc(Cl)c4C)c32)cc1OC 6.48%, CCOc1ccc(CNC(=O)c2cccc(Nc3nc4ccccc4n4nnnc34)c2)cc1OC 3.33%, O=C(c1cccs1)N(C(=O)c1cccs1)c1ccccn1 -1.03%, O=C1CSC2(C(=O)N(Cc3ccccc3)c3ccccc32)N1c1cccc(F)c1 (centres undefined) -33%, Nc1nc(NCCCN2CCOCC2)nc(Nc2ccccc2)c1[N+](=O)[O-] -5.03%, O=C(Nc1c(-c2ccc(F)cc2)nc2ccccn12)c1cccc(F)c1 1.7%, CSCCC(NC(=O)c1ccco1)C(=O)Nc1cc(C)ccn1 (centres undefined) 1.06%, COc1ccc(-c2noc(CSc3nc4ccc(C)cc4[nH]3)n2)cc1 -9.25%, CN1C(=O)C(CC(N)=O)N(NC(=O)c2ccc(Cl)cc2)C1=S (centres undefined) -6.62%, Cc1cc(=O)c2cc(C(=O)Nc3cccc(C)c3C)ccc2[nH]1 -0.358%, COc1ccc(-n2c(SCC(=O)Nc3ccc(Cl)c(C)c3)nc3n[nH]c(C)c3c2=N)cc1 -4.47%, CCOc1ccc(CNC(=O)c2ccc3nc(CC)c(CC)nc3c2)cc1OC -2.35%, O=C(Cc1ccc(S(=O)(=O)N2CCOCC2)s1)NCCC(c1ccccc1)c1ccccc1 -36.3%, O=C(O)c1ccc(-n2nc(-c3ccccc3)c3ccccc3c2=O)cc1 2.92%, O=C(O)c1ccc(/C=N/NC(=O)c2ccc(Br)cc2)cc1 0.96%, COc1ccc(S(=O)(=O)N(CC(=O)N/N=C/c2ccccc2C(=O)O)c2ccccc2OC)cc1 -4.57%, CCc1ccc(NC(=O)CN2CCSc3ccc(S(=O)(=O)N4CCCC4)cc32)cc1 -26.5%, Cc1ccc(Cl)cc1N1CCN(S(=O)(=O)c2cc3[nH]c(=O)c(=O)[nH]c3cc2C)CC1 -20.7%, CC1CCN(CC(O)COc2ccc(C(=O)c3ccccc3)cc2)CC1 (centres undefined) 9.12%, Cc1cccc(CNC(=O)c2cnc3sc(N4CCCCC4)nn3c2=O)c1 11.1%, Cc1nc(NC(=O)c2cccc(Cl)c2)sc1-c1csc(Nc2cccc(Cl)c2)n1 -13.5%, CC1CCC(NC(=O)CNC(=O)c2ccc3ccccc3c2)CC1 (centres undefined) -25.2%, CN(Cc1ccccc1)C(=O)CCS(=O)(=O)c1cc(Br)cc2c1N(C(=O)C1CC1)CC2 -8.26%, CCOC(=O)N1CCc2c(sc3c2C(=O)NC(c2ccccc2F)N3)C1 (centres undefined) -8.51%, Cc1ccccc1NC(=O)NCc1ccco1 21.7%, Cc1ccccc1NC(=O)c1cc(S(=O)(=O)Nc2cccc(C(=O)O)c2)ccc1Cl -0.0282%, Cc1cccc(C)c1NC(=O)CSc1ccc([N+](=O)[O-])cn1 -6.12%, CCOC(=O)c1c(NC(=O)c2cc(-c3ccc(Cl)cc3)on2)sc2c1CCCC2 -0.226%, CCOc1ccccc1C(=O)Nc1ccc(S(=O)(=O)N2CCCCC2c2cccnc2)cc1 (centres undefined) 0.817%, O=C(CCS(=O)(=O)c1ccc2c(c1)NC(=O)CO2)Nc1cccc(C(F)(F)F)c1 -2.62%, Cc1cc(C(=O)OCC(=O)NCc2ccco2)c(C)n1-c1ccccc1 -116%, O=C(NCCC1=CCCCC1)c1ccc2c(c1)N(Cc1ccccc1F)C(=O)c1ccccc1S2(=O)=O -13.6%, CCOC(=O)COc1cc(OCC(=O)OCC)c2c(=O)cc(-c3ccccc3)oc2c1 3.07%, CC(C)c1ccc(NC(=O)c2cc(S(=O)(=O)N3CCc4ccccc4C3)ccc2F)cc1 6.06%, Cc1cccn2c(=O)c(C(=O)NC(C)c3ccccc3)cnc12 (centres undefined) -1.1%, COc1ccccc1CNC(=O)c1ccc(CS(=O)c2ccccc2Cl)o1 (centres undefined) -9.68%, S=C(c1ccccc1)N1CCCC1 5.22%, Cn1c(=O)c2c(SCC(=O)NCC3CCCO3)nc(-c3ccccc3F)nc2n(C)c1=O (centres undefined) 6.48%, O=C(NC1CCCCC1)C1CCCN(S(=O)(=O)c2ccc(Br)s2)C1 (centres undefined) -9.2%, CCCNC(=O)C(CC)n1nc(CC)n2c(cc3oc(C)cc32)c1=O (centres undefined) -2.51%, Cc1ccc(CN2C(=O)N/C(=C/c3cc(C)n(-c4ccccn4)c3C)C2=O)cc1 -9.16%, O=S(=O)(c1ccccc1)c1nc(-c2ccccc2)oc1NCCCN1CCOCC1 1.55%, CCOc1ccc(-n2c(O)c(/C=N/Nc3nc(C)cc(C)n3)c3ccccc3c2=O)cc1 -7.49%, O=C(CNC(=O)c1ccc(F)cc1)c1ccccc1 11.6%, O=C(c1cccs1)c1cn(CCOc2ccc(Cl)cc2)c2ccccc12 -10.5%, CN(CC(=O)Nc1cccc(C(F)(F)F)c1)S(=O)(=O)c1cccs1 2.07%, CCN1CCN(Cc2c(O)ccc3oc(C)c(C(=O)Nc4ccc(C)cc4C)c23)CC1 -13.3%, Cn1c(=O)c2c(SCC(=O)N3CCc4ccccc43)nc(-c3ccc(Cl)cc3)nc2n(C)c1=O 31.3%, Cc1cccc(N=Nc2c(O)[nH]c3ccc(F)cc23)c1 -13.2%, COc1ccc(CCNC(=O)c2ccc(CSCc3ccc(C)cc3)o2)cc1OC -31.1%, COc1ccc(Cl)cc1NC(=O)CSc1nc(=O)[nH]c2c1CCCC2 -6.06%, Cc1ccc(NC(=O)CC2S/C(=N/N=C3\CCCc4ccccc43)NC2=O)cc1 (centres undefined) -32%, COc1ccc(N=C(C)c2sc3ccccc3c2O)cc1 -14.3%, CCc1ccc(OCC(=O)N(Cc2ccccc2)C2CCS(=O)(=O)C2)cc1 (centres undefined) 4.48%, CC(C)(C)OC(=O)N1CCC(c2c(C(=O)NCCc3ccsc3)cnn2-c2ccc(F)cc2F)CC1 -1.06% [at 57.1 µM], O=C(CSc1nnc(-c2ccncc2)n1-c1ccccc1)Nc1ccc(Cl)c(Cl)c1 2.59%, Cc1nnc(NC(=O)CSc2nccn2-c2cccc(C)c2C)s1 -29.9%, Cn1c(=O)c(C(=O)O)nn(-c2ccccc2)c1=O -1.4%, COc1cccc(C(=O)N(Cc2cccc(Cl)c2)Cc2ccco2)c1 27%, COc1ccc(Cl)cc1NC(=O)CN(C)C(=O)c1cc2ccccc2cc1OC 0.538%, O=C(COc1ccc(Cl)cc1)N(Cc1ccco1)Cc1ccco1 -14.8%, Cc1ccccc1CNC(=O)CSc1nnc(C)c2c(C)n(-c3ccccc3)nc12 -3.05%, CSc1c(SCc2ccccc2)cnn(Cc2ccccc2)c1=O 12.4%, COc1cc2c(=O)c(S(=O)(=O)c3ccc(C(C)C)cc3)cn(Cc3ccccc3C)c2cc1OC -17.5%, CCOc1ccc(CCNC(=O)CN(c2ccc(C)cc2)S(=O)(=O)N(C)C)cc1OCC 1.55%, CCc1ccc2nc(N(CCCN(C)C)C(=O)c3ccc4c(c3)OCCO4)sc2c1 5.24%, COCCNC(=S)N/N=C/c1c(C)[nH]c2ccccc12 -32.2%, Cc1noc(C)c1/C=N/Nc1ccc2ccccc2n1 1.17%, COc1ccc(C(F)(F)F)cc1NC(=O)c1sc2nc(-c3cccs3)ccc2c1N 1.9%, Cc1ccc(/C=N/NC(=O)C2=NNC(c3ccccc3)(c3ccccc3)C2)c(O)c1 -5.41%, COc1cc(C(=O)N(Cc2ccc(N(C)C)cc2)C2CCS(=O)(=O)C2)cc(OC)c1OC (centres undefined) -22.1%, COc1ccc(-c2nc3sc(CCNC(=O)C(C)(C)C)c(C)n3n2)cc1 -0.378%, COc1ccc(OCC(=O)Nc2ccc(N3CCC(C)CC3)cc2)cc1 -9.42%, CCN1C(=O)c2ccccc2Sc2ccc(NC(=O)Cc3ccc(OC)cc3)cc21 -3.41%, CCCCOc1ccc(CNC(=O)c2ccc3c(c2)N(C)C(=O)C2CCCCN32)cc1 (centres undefined) -23.3%, CC1CCCN(c2nc3c(S(=O)(=O)c4ccc(C(C)C)cc4)nnn3c3ccsc23)C1 (centres undefined) -0.48%, CCc1ccc(-n2nnc(-c3nc(-c4ccccc4)no3)c2C)cc1 4.12%, O=C(Nc1ccccc1)O/N=C1\CCCCC1c1ccc([N+](=O)[O-])cc1[N+](=O)[O-] (centres undefined) -10.1%, COc1ccc(S(=O)(=O)NCc2ccc(C(=O)N(C)Cc3ccco3)cc2)cc1 -3.81%, COc1cccc(CNC(=O)C(=O)NCC(c2cccs2)S(=O)(=O)c2ccccc2)c1 (centres undefined) 30.7%
